{"source": "PubChem BioAssay (NCATS)", "note": "Inconclusive results are not listed. Values without a mark were called inactive. Calls of active or inactive are those of the source. The call rests on the fitted dose curve; in most records, active means well fitted curve in the direction sought with a large enough effect; inconclusive means small, poorly fitted or top-dose-only effect, or another doubt; inactive means no such curve, though single readings can be large; an effect the other way counts as inactive or inconclusive. Bridge positions count the residues as written; N and C are the ends. Square brackets hold non-standard residues; d marks the D form. Side chains are listed from the residue outwards. Peptide text beside a SMILES is read from it. * marks the point of attachment. Phg(4-OMe) = COc1ccc([C@H](N)C(=O)O)cc1; d(aIle) = CC[C@H](C)[C@@H](N)C(=O)O; d(aThr) = C[C@@H](O)[C@@H](N)C(=O)O; NMeF = CN[C@@H](Cc1ccccc1)C(=O)O; Isobutyryl = CC(C)C(=O)*"}
{"assay": "DH5-alpha competent E. coli microbial cell viability qHTS against the NCATS CANVASS Library (AID 1347377); on viability signal change, negative = cytotoxic: 0% is about no effect", "details": "BacTiter-Glo ATP luminescence, overnight; series mostly up to 46.1 µM; viability signal change, negative = cytotoxic: at the top concentration", "summary_of_the_method": "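Overnight incubation at 37C, 5% CO2 of E. coli DH5-alpha (diluted to 0.2 OD) with compounds precedes BacTiter-Glo addition. Luminescence, acquired after 20 min at room temperature, reflects viable-cell ATP.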"}
{"smiles": "Cc1occ2c1C(=O)c1c(cc(O)c(O)c1O)C2=O", "viability signal change, negative = cytotoxic": "-25.3%"}
{"smiles": "O=C1CC2OCC=C3CN4C5CC3C2[C@@H]2N1c1ccccc1[C@]52C[C@@H]4C1=C[C@H]2C3CC4N(CC[C@@]45c4ccccc4N(C1=O)[C@@H]25)C/C3=C/CO", "note": "(stereo not given in full)", "viability signal change, negative = cytotoxic": "8.65%"}
{"smiles": "C/C(=C\\[C@H](C)C(=O)CCCC1CC(=O)NC(=O)C1)[C@@H]1OC(=O)/C=C/CC/C=C/[C@H](O)[C@@H](O)[C@@H]1C", "viability signal change, negative = cytotoxic": "10.5%"}
{"smiles": "C=C[C@@]1(C)CC[C@@H]([C@H](C)C(=O)/C=C/C(C)(C)O)O1", "viability signal change, negative = cytotoxic": "3.5%"}
{"smiles": "COc1ccc([C@@H]2CC(=O)c3c(cc(O)c(C/C=C(\\C)CCC=C(C)C)c3O)O2)cc1", "viability signal change, negative = cytotoxic": "8.04% [at 9.19 µM]"}
{"smiles": "O=c1cc(-c2ccc(O)c(O)c2)oc2cc(O[C@@H]3O[C@H](CO)[C@@H](O)[C@H](O)[C@H]3O)cc(O)c12", "viability signal change, negative = cytotoxic": "-7.42%"}
{"smiles": "CC[C@H](C)[C@H]1NC(=O)[C@@H](NC(=O)C(C)C)[C@@H](C)OC(=O)[C@H](COC(=O)CNC(C)=O)NC(=O)[C@@H]([C@@H](C)O)NC(=O)[C@H](Cc2ccccc2)N(C)C(=O)[C@H](c2ccc(OC)cc2)NC1=O", "note": "(Isobutyryl-T[d(aIle)][Phg(4-OMe)][NMeF][d(aThr)]S([Gly-Ac]); ester 1-C)", "viability signal change, negative = cytotoxic": "11.6%"}
{"smiles": "C[n+]1cc2cc(C(N)=O)[nH]c3c(=N)c(Cl)c(N)c1c23", "outcome": "inactive"}
{"smiles": "C/C1=C/[C@@H](C)[C@H](O)[C@@H](O)/C=C/CC/C=C/C(=O)O[C@@H]1[C@H](C)C(=O)CCCC1CC(=O)NC(=O)C1", "viability signal change, negative = cytotoxic": "4.27%"}
{"smiles": "COc1ccc2[nH]c3c(c2c1)CCN1C[C@H]2C[C@@H](OC(=O)c4cc(OC)c(OC)c(OC)c4)[C@H](OC)[C@@H](OC)[C@H]2C[C@H]31", "viability signal change, negative = cytotoxic": "27.7%"}
{"smiles": "CC(C)=CC[C@H]1C[C@@]2(CC=C(C)C)C(=O)[C@](CC=C(C)C)(C(=O)C(C(=O)c3ccccc3)=C2O)C1(C)C", "outcome": "inactive"}
{"smiles": "CC(=O)O[C@H]1c2ccccc2-c2c3c(cc4c2[C@@H]1N(C(C)=O)CC4)OCO3", "viability signal change, negative = cytotoxic": "13.9%"}
{"smiles": "C=C[C@](Cl)(CBr)CCC=C(C)C", "viability signal change, negative = cytotoxic": "5.95%"}
{"smiles": "COc1cc2c(cc1OC)[C@@H](c1ccc3c(c1)OCO3)C(C)C(C)C2=O", "note": "(stereo not given in full)", "viability signal change, negative = cytotoxic": "0.879%"}
{"smiles": "C[C@H]1C=C[C@H]2CCCC[C@@H]2[C@H]1C(=O)[C@H]1CC2=C(C(=O)O)CCN2C1=O", "viability signal change, negative = cytotoxic": "15.8%"}
{"smiles": "C/C(=C\\[C@H](C)C(=O)/C=C/CC1CC(=O)NC(=O)C1)[C@@H]1OC(=O)/C=C/CC/C=C/C[C@@H](O)[C@@H]1C", "outcome": "inactive"}
{"smiles": "CC(C)[C@]12CC[C@@]3(C)[C@H](C)CC[C@H](O)[C@@]3(CC1)c1cc3c(cc12)[nH]c1ccccc13", "outcome": "inactive"}
{"smiles": "C/C=C1/CN2C3CC1C1C=CC(=O)N4c5ccccc5[C@@]3(C[C@@H]2C2=C[C@H]3C5CC6N(CC[C@@]67c6ccccc6N(C2=O)[C@@H]37)C/C5=C/C)[C@H]14", "note": "(stereo not given in full)", "viability signal change, negative = cytotoxic": "12%"}
{"smiles": "CC(C)=CCC[C@]12c3cc4c(cc3CC[C@@]1(C)[C@H](C)CC[C@@H]2O)[nH]c1ccccc14", "viability signal change, negative = cytotoxic": "10.4%"}
{"smiles": "Oc1ccc(C2Oc3cc(O)c4c(c3[C@@H]2c2cc(O)cc(O)c2)[C@H]2C(c3ccc(O)cc3)c3c(O)cc5c(c3[C@H]2C4c2ccc(O)cc2)[C@H](c2cc(O)cc(O)c2)C(c2ccc(O)cc2)O5)cc1", "note": "(stereo not given in full)", "viability signal change, negative = cytotoxic": "-1.96%"}
{"smiles": "COc1cc(/C=C/C(=O)OC[C@@H](Cc2ccc(O)c(OC)c2)[C@@H](COC(=O)/C=C/c2ccc(O)c(OC)c2)Cc2ccc(O)c(OC)c2)ccc1O", "outcome": "inactive"}
{"smiles": "C=CC(CCCCC)C1C(=O)NC(=O)C1C(=O)C1C2C(C)CC(C(=O)O)CC2CC1(O)C(=O)/C=C/C", "note": "(stereo not given)", "viability signal change, negative = cytotoxic": "4.43%"}
{"smiles": "C[C@]12CCC[C@](C)(C(=O)O)[C@@H]1CC[C@@]1(C)c3cocc3CC[C@H]21", "outcome": "inactive"}
{"smiles": "COc1c(O)cc2c(c1O)C(=O)c1c(coc1C)C2=O", "viability signal change, negative = cytotoxic": "-2.05%"}
{"smiles": "CC(C)C[C@@H]1c2c(O)c(C=O)c(O)c(C=O)c2O[C@]2(C)C=C[C@@H](C(C)C)C[C@H]12", "viability signal change, negative = cytotoxic": "0.737%"}
{"smiles": "COc1cc2c(c(O)c1O)C(=O)c1c(coc1C)C2=O", "viability signal change, negative = cytotoxic": "4.13%"}
{"smiles": "CO[C@H]1[C@@H](OC(=O)/C(C)=C\\[C@@H]2O[C@@H]2[C@H]2O[C@H]2C)[C@H](O)[C@H](OCC23C[C@@H]4[C@H](C)CC[C@H]4C4(C=O)CC2C=C(C(C)C)C34C(=O)O)O[C@@H]1C", "note": "(stereo not given in full)", "outcome": "inactive"}
{"smiles": "CC[C@H]1[C@H](C)[C@H](c2cc(OC)c(OC)cc2OC)[C@@H](C)[C@H](c2cc(OC)c(OC)cc2OC)[C@@]12C=C(OC)C(=O)C=C2OC", "viability signal change, negative = cytotoxic": "5.72%"}
{"assay": "qHTS for H2AX Agonists against the NCATS CANVASS Library (AID 1347378); further: potency means the concentration at half of the fitted maximal effect; on activation: 0% is about no effect", "details": "CHO-K1 H2AX phosphorylation, HTRF TR-FRET, 3 h; series mostly up to 76.9 µM; activation: at the top concentration", "summary_of_the_method": "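Signal is the 665/620 nm emission ratio from europium cryptate and d2 antibody pair, rising with S139-phosphorylated H2AX. CHO-K1 cells saw test agents for 3 hr at 37C; detection ran 24 hr at room temperature.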", "units": {"activation": "%"}}
{"smiles": "Cc1occ2c1C(=O)c1c(cc(O)c(O)c1O)C2=O", "Potency": "24.4 µM (active)"}
{"smiles": "O=C1CC2OCC=C3CN4C5CC3C2[C@@H]2N1c1ccccc1[C@]52C[C@@H]4C1=C[C@H]2C3CC4N(CC[C@@]45c4ccccc4N(C1=O)[C@@H]25)C/C3=C/CO", "note": "(stereo not given in full)", "activation": 1.53}
